A number with no mark means an inactive call.
These targets were tested with C#CCNC(=O)CCSSCCC(=O)NCCc1ccc(C=O)c(C=O)c1 (assay: lysine labeling ratio R10:1 (500 µM / 50 µM probe), SILAC-ABPP in living cells; higher = lower intrinsic lysine reactivity toward the probe, active = 2 or less). Details: HeLa; probe concentrations 500 vs 50 µM.
Procedure, shortened: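 For each lysine, R is the median over forward and reverse replicates of the filtered median MS1 peptide ratio of high probe to low probe. The probe, an alkyne-tagged, disulfide-linked lysine probe, was given at 500 µM or 50 µM to living SILAC light and heavy HeLa cells in PBS at room temperature, with label swaps. Values are capped at 20.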

Chain of UniProt P29317 (P29317 whole entry): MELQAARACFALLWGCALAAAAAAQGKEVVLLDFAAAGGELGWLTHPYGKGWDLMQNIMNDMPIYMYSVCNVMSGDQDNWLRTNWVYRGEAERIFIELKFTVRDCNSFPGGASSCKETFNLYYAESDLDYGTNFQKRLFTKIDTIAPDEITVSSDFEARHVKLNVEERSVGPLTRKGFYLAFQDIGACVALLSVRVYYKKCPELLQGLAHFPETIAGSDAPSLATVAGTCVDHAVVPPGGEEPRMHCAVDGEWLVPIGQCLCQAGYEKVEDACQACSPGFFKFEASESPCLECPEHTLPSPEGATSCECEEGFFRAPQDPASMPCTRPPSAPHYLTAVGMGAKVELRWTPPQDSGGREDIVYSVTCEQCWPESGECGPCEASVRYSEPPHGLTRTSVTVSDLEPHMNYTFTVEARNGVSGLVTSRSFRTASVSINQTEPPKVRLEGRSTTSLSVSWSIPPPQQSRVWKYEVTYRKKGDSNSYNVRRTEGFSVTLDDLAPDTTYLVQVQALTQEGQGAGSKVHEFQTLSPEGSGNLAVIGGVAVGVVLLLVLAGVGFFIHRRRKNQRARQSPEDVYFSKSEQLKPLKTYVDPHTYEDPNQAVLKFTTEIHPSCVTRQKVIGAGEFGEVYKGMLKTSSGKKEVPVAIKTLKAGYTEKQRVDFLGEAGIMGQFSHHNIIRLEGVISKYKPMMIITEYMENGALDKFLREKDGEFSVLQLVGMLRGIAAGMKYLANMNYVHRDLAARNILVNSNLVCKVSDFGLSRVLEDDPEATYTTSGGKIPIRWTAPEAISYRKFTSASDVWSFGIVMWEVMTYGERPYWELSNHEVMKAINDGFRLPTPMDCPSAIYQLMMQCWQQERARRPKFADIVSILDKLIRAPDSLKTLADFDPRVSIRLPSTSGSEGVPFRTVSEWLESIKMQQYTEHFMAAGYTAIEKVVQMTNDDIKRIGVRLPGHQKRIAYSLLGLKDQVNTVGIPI
Chain of UniProt P07814 (P07814 whole entry): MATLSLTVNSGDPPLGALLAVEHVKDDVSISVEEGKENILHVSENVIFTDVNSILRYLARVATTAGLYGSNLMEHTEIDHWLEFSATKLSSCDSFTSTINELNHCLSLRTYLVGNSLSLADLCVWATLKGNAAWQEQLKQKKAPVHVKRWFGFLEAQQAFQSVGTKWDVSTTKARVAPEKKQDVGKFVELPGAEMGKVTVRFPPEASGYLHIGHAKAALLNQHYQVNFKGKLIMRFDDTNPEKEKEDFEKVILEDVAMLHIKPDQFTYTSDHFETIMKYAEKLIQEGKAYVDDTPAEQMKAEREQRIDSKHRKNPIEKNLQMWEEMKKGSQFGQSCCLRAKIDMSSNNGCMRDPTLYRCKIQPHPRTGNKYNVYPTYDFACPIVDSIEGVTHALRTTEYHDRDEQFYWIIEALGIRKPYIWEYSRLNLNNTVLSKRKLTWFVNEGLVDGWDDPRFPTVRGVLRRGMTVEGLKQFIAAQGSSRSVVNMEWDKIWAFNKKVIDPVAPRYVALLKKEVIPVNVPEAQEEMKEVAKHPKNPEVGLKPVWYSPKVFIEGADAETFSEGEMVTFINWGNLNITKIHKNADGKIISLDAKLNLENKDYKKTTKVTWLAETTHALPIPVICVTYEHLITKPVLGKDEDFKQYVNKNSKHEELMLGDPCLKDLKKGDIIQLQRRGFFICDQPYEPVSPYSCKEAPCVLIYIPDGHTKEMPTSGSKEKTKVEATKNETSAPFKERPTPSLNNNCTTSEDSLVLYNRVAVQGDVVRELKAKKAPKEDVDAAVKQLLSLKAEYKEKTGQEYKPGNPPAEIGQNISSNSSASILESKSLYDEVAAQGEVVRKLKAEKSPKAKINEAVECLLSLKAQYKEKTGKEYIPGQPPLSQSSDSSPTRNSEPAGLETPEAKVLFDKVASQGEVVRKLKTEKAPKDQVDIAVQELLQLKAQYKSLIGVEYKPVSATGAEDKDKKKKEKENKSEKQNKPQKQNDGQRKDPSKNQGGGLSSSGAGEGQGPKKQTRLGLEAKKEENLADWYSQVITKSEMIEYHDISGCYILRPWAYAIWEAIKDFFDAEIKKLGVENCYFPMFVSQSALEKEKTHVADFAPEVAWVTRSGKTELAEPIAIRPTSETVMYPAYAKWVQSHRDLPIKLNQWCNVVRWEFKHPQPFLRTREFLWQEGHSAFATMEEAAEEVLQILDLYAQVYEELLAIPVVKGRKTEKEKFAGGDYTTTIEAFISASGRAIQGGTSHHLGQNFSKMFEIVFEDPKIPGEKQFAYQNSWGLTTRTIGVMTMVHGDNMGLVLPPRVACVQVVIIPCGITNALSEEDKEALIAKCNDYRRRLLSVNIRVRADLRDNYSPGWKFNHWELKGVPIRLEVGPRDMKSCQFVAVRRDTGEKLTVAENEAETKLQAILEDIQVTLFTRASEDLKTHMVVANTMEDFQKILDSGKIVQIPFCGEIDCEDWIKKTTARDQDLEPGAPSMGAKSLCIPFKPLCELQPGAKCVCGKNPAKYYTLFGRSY
Chain of UniProt P52272 (P52272 whole entry): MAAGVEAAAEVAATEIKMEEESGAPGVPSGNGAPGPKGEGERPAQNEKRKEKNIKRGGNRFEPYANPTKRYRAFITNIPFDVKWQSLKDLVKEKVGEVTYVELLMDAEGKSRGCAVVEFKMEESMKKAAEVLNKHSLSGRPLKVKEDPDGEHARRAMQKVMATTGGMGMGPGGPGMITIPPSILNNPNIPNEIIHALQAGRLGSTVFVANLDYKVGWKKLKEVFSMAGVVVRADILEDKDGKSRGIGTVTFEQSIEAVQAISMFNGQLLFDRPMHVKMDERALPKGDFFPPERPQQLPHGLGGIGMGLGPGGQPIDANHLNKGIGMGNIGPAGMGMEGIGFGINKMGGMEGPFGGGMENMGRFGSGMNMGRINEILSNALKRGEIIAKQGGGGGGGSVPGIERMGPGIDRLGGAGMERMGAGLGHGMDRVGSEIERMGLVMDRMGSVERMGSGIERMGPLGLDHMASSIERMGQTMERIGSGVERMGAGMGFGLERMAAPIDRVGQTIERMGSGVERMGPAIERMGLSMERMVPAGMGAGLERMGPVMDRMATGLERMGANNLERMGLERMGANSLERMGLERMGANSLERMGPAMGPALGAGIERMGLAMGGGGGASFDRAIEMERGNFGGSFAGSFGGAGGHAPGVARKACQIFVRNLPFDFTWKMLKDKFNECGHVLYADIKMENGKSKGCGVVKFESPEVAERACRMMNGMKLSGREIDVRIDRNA
Chain of UniProt Q99832 (Q99832 whole entry): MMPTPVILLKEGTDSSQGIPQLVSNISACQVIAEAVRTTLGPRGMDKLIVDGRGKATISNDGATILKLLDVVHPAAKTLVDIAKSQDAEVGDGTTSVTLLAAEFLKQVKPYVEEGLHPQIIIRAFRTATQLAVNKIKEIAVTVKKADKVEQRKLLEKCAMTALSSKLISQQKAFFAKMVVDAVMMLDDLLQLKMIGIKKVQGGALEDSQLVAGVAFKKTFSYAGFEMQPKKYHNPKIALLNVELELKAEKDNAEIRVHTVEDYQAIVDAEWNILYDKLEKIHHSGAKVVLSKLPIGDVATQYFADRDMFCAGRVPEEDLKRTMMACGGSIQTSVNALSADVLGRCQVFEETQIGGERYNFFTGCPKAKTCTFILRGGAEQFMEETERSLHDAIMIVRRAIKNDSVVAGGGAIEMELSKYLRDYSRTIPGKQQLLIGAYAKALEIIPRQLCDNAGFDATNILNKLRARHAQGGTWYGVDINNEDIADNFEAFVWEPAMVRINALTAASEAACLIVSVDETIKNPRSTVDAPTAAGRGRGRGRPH
Chain of UniProt Q5T9A4 (Q5T9A4 whole entry): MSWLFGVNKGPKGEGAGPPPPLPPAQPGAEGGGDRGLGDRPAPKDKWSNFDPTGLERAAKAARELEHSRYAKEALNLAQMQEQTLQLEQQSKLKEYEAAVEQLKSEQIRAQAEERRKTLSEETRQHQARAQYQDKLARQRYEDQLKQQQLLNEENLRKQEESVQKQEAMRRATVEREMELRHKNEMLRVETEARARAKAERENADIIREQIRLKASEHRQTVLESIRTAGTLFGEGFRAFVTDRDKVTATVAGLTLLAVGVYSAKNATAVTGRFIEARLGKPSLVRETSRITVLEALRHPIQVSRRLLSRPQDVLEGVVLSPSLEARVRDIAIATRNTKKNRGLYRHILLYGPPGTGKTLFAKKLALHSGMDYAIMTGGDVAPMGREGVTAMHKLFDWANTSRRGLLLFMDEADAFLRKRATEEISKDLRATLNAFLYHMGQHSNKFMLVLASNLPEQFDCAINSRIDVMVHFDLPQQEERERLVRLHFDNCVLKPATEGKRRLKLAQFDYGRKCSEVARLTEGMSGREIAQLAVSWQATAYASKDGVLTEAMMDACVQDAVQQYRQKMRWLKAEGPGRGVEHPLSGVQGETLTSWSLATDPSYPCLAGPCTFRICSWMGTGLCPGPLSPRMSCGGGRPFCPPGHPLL
Chain of UniProt P27348 (P27348 whole entry): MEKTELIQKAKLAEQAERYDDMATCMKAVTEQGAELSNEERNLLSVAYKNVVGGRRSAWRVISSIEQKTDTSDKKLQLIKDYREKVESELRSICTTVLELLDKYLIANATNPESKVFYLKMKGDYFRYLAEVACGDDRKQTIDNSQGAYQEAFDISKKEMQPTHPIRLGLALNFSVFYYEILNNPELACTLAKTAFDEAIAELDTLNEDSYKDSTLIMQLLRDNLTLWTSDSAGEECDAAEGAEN
Chain of UniProt Q9UQ80 (Q9UQ80 whole entry): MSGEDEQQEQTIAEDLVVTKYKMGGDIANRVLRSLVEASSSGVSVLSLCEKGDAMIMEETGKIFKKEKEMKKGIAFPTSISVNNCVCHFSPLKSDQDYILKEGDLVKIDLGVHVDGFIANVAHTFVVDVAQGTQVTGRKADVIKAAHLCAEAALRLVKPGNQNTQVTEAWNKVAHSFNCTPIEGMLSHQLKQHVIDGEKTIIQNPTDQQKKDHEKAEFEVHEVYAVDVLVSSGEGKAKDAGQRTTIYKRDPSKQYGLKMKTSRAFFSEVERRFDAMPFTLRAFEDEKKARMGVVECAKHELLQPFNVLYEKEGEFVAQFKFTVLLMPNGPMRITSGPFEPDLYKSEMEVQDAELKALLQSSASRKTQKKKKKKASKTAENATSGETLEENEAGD

Row | Target | lysine labeling ratio R10:1
1 | ATAD3B (lysine site: K46) (UniProt Q5T9A4) | 3.54
2 | CCT7 (lysine site: K320) (UniProt Q99832) | 2.53
3 | INSR (lysine site: K476) (UniProt P06213) | 1.75 (active)
4 | UniProt Q15149 (lysine site: K932) | 6.51
5 | ITGA3 (lysine site: K620) (UniProt P26006) | 1.8 (active)
6 | EPHA2 (lysine site: K476) (UniProt P29317) | 3.45
7 | YWHAQ (lysine site: K85) (UniProt P27348) | 4.79
8 | PA2G4 (lysine site: K22) (UniProt Q9UQ80) | 0.568 (active)
9 | EHD2 (lysine site: K491) (UniProt Q9NZN4) | 1.25 (active)
10 | HNRNPU (lysine site: K565) (UniProt Q00839) | 3.39
11 | CYR61 (lysine site: K378) (UniProt O00622) | 1.08 (active)
12 | EPRS (lysine site: K360) (UniProt P07814) | 1.77 (active)
13 | MSLN (lysine site: K307) (UniProt Q13421) | 1.74 (active)
14 | HNRNPM (lysine site: K698) (UniProt P52272) | 0.67 (active)
15 | SPTAN1 (lysine site: K1750) (UniProt Q13813) | 2.19
16 | NUMA1 (lysine site: K925) (UniProt Q14980) | 2.01
17 | HSPA5 (lysine site: K185) (UniProt P11021) | 3.68

Source: the supplement of paper PMC11001985
